Laboratory results as given in the supplement of paper PMC6555819.

What was measured:
Experiment in all cases: PBM binding z-score (relative to random genomic background probes); higher = stronger binding; sequences stand for … in GC…GCGATTGACAGCGTAGAATGAAGG
[1] = test system: PPARg:RXRa DBDmut IVT, anti-RXR (DBD mutation: RXRa K156A/R161A, NR concentration 270 nM, RXRa partner concentration 90 nM)
How it was run: (§1)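 Binding z-scores were set against random background probes. The data came from custom Agilent 4×180K protein-binding microarrays carrying double-stranded probes with 34-nt variable regions, incubated 1 h with ligand-free nuclear receptor dimers. Partner-specific antibodies detected binding, and scanned fluorescence was regression-normalized.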

[2] = test system: PPARg:RXRa IVT, anti-PPARg (NR concentration 270 nM, RXRa partner concentration 90 nM)
How it was run: as §1

[3] = test system: PPARg DBDmut:RXRa IVT, anti-PPARg (DBD mutation: PPARg1 K132A/R137A, NR concentration 270 nM, RXRa partner concentration 90 nM)
How it was run: as §1

[4] = test system: PPARg DBDmut IVT, anti-PPARg (DBD mutation: PPARg1 K132A/R137A, NR concentration 270 nM)
How it was run: as §1

[5] = test system: PPARg homodimer (NR concentration 180 nM)
How it was run: as §1

[6] = test system: PXR:RXRa (NR concentration 270 nM, RXRa partner concentration 90 nM)
How it was run: as §1

[7] = test system: PXR homodimer (NR concentration 270 nM)
How it was run: as §1

[8] = test system: RARa:RXR (NR concentration 270 nM, RXRa partner concentration 90 nM)
How it was run: as §1

[9] = test system: RARa homodimer (NR concentration 270 nM)
How it was run: as §1

[10] = test system: RARb:RXRa (NR concentration 270 nM, RXRa partner concentration 90 nM)
How it was run: as §1

[11] = test system: RARb homodimer (NR concentration 270 nM)
How it was run: as §1

[12] = test system: RARg:RXRa (NR concentration 270 nM, RXRa partner concentration 90 nM)
How it was run: as §1

[13] = test system: RARg homodimer (NR concentration 270 nM)
How it was run: as §1

[14] = test system: RXRa DBDmut IVT, anti-RXR (DBD mutation: RXRa K156A/R161A, NR concentration 90 nM)
How it was run: as §1

[15] = test system: RXRa homodimer (NR concentration 180 nM)
How it was run: as §1

[16] = test system: THRa:RXRa (NR concentration 90 nM, RXRa partner concentration 90 nM)
How it was run: as §1

[17] = test system: THRa homodimer (NR concentration 90 nM)
How it was run: as §1

[18] = test system: VDR homodimer (NR concentration 270 nM)
How it was run: as §1

Sequence | PBM binding z-score [1] | PBM binding z-score [2] | PBM binding z-score [3] | PBM binding z-score [4] | PBM binding z-score [5] | PBM binding z-score [6] | PBM binding z-score [7] | PBM binding z-score [8] | PBM binding z-score [9] | PBM binding z-score [10] | PBM binding z-score [11] | PBM binding z-score [12] | PBM binding z-score [13] | PBM binding z-score [14] | PBM binding z-score [15] | PBM binding z-score [16] | PBM binding z-score [17] | PBM binding z-score [18]
CCTGCTAGGTGAATGGTCAGCTAAAGCAGCTCGC | 3.48 | 2.62 | -0.739 | -1.37 | -0.377 | -0.698 | -0.722 | -0.44 | -1.03 | 1 | 0.445 | 0.0358 | 0.301 | -0.37 | -0.237 | 0.283 | -0.317 | -0.841
ACTATTAGTTGACTTCGGGCAACCGATACGACGC | -0.0241 | 0.38 | 0.985 | 0.939 | 0.728 | 0.138 | 0.00546 | 0.411 | 0.245 | 0.417 | 0.558 | 0.37 | 0.691 | 0.225 | 0.42 | 1.06 | 0.256 | 0.371
TAGCCTAGGTCATTAGGCCAGTATAGTACGCATC | 2.12 | 3.88 | 0.301 | -0.52 | 1.19 | 0.87 | -0.114 | 1.79 | 0.0486 | 3.24 | 2.93 | 3.47 | 3.8 | 1.54 | 2.1 | 2.4 | 0.34 | 0.922
GGAACAAGGGCATTCGAGTTGATAGCATGGCGAT | 2.21 | 1.65 | -0.248 | -0.286 | 0.614 | 3.18 | 0.975 | 0.884 | 0.198 | 2.02 | 1.12 | 1.21 | 1.36 | 2.48 | 0.917 | 3.16 | -0.205 | 2.39
TCTTGTAGATCAAACAGGTTAAGAAAGCCTGAGT | 1.7 | 0.783 | 1.28 | 0.534 | -0.369 | 0.754 | 0.338 | 0.849 | 0.0835 | 0.288 | 0.167 | 0.214 | 0.186 | 0.683 | 0.587 | 0.607 | -0.548 | 0.0762
ATACCAAGGTGATCCTGAGGTCGTTGATACTAAC | 0.567 | 1.08 | 0.87 | 0.266 | 0.931 | 3.21 | 1.41 | 2.34 | 0.52 | 1.39 | 1.82 | 2.54 | 0.948 | 0.968 | 2.08 | 3.67 | 2.52 | 2.87
GCATATAGGTAACACAAGGTGAAAGTCCGATTGT | 5.29 | 4.7 | 0.827 | 0.927 | 0.275 | 0.74 | -0.11 | 1.25 | 0.102 | 0.856 | 1.15 | 0.82 | 0.784 | 0.286 | 0.938 | 4.19 | 0.843 | 0.00161
TCTGCTTGGTCAGTTGGTCAGCTAACGAGCTGCC | 0.546 | 0.646 | -0.341 | 0.287 | -1.35 | -0.535 | -1.14 | -0.645 | -1.41 | 0.775 | 0.226 | -0.172 | -0.0396 | -0.00109 | -0.439 | -0.465 | -0.841 | -1.2
CCGACTGGGGCAGGAAGGTTACCATACCATCCGG | 1.39 | 2.05 | -0.739 | -1.79 | 0.462 | -0.00877 | -0.202 | 0.286 | -0.388 | 0.913 | 1.15 | 0.592 | 0.687 | -1.31 | 0.585 | 0.142 | -0.486 | -0.24
GCGACTGGGGCATGAGCAGGTTACCATAACTTAA | 3.82 | 3.4 | -0.58 | -0.475 | 0.287 | 0.134 | -0.328 | 0.416 | -0.578 | 0.781 | 0.894 | 0.84 | 0.396 | -0.489 | 0.385 | 0.664 | -0.144 | -0.116
ATCTCTAGGTAAAGATCGTTCAGTGAATGCAAAT | 2.03 | 1.66 | 1.31 | 0.707 | 0.555 | -0.16 | 0.0441 | 0.0862 | 0.49 | -0.0299 | 0.111 | 0.0557 | 0.231 | -0.238 | -0.178 | 0.22 | -0.0507 | 0.139
GCATAAAGGTAATACAAGGTGAAAGTCCGATTGT | 0.839 | 1.67 | 0.773 | 0.759 | 0.757 | 1.42 | -0.0245 | 1.99 | 0.262 | 1.11 | 1.18 | 1.15 | 0.92 | 0.231 | 1.32 | 4.64 | 0.994 | 0.291
CGTACAGGGTCAGCTAGGCCAGAGTAGGGACGGC | 1.75 | 2.64 | 0.166 | -0.287 | 1.47 | 2.28 | -0.805 | 3.32 | -0.147 | 4.16 | 3.07 | 4.55 | 4.77 | 1.93 | 4.1 | 3.05 | 0.562 | 1.14
CGAACGAGGGAATGAGTTGATAGCAAATGCCGAT | -0.446 | -0.487 | -0.561 | 0.167 | -0.451 | -0.632 | -0.33 | -0.875 | -0.143 | -0.567 | -0.933 | -0.383 | 0.11 | -0.064 | -0.465 | -0.489 | -0.692 | 0.188
TCTCGGAGGACACGAAAGGTCAGAGGTCGACATC | 1.89 | 2.44 | -0.583 | -0.569 | 2.83 | 5.34 | 0.827 | 6.51 | 1.05 | 4.57 | 5.07 | 5.51 | 5.38 | 1.21 | 6.06 | 3.99 | 1.69 | 2.12
